Experiment [1] relates to HaCat. Put plainly: Cytotoxic Profiling of Annotated Libraries Using Quantitative High-Throughput Screening (AID 1296008). The settings on record: Five cell lines viability, CellTiter-Glo ATP luminescence, 48-72 h; max response: active compounds read low. The essentials:
(§1)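 Cytotoxicity was measured as CellTiter-Glo ATP luminescence, read after 10 min at room temperature. Compound treatment of the cells lasted 48 or 72 hr at 37 degrees Celsius in a qHTS format.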

In experiment [2] the test system is NIH3T3. The experiment is described as above. To be noted: Five cell lines viability, CellTiter-Glo ATP luminescence, 48-72 h; max response: active compounds read low. The essentials:
as §1
A general note: Cellular ATP, detected with luciferase, serves as a proxy for viable cell number.

The test system of the next experiment is MCC-13. Put plainly: qHTS assay to identify novel small-molecules to repurpose for Merkel cell carcinoma treatment (AID 1296009). To be noted: MCC and control cell lines, CellTiter-Glo viability, 72 h; series mostly up to 46 µM. The essentials:
(§2)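 After compound transfer in DMSO, plates were kept 72 hr at 37 degree celsius. Luminescent ATP signal from CellTiter-Glo served as viability measure, normalized against DMSO and no-cell controls.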
On the technique in general: In qHTS, concentration-response curves come from the screen itself.

Another experiment deals with MCC-26. Described as above. To be noted: MCC and control cell lines, CellTiter-Glo viability, 72 h; series mostly up to 46 µM. In a few lines: as §2
The subject of the next experiment is MKL-1. The description is as above. To be noted: MCC and control cell lines, CellTiter-Glo viability, 72 h; series mostly up to 46 µM. In a few lines: as §2
For a further experiment, the system named is MKL-2. The experiment is described as above. To be noted: MCC and control cell lines, CellTiter-Glo viability, 72 h; series mostly up to 46 µM. The essentials: as §2
For experiment [3], the system named is NIH3T3. The description is as above. To be noted: MCC and control cell lines, CellTiter-Glo viability, 72 h; at 44.8 µM (top of the series) unless noted. In a few lines:
as §2

The test system of experiment [4] is HACAT. Described as above. To be noted: MCC and control cell lines, CellTiter-Glo viability, 72 h; at 44.8 µM (top of the series) unless noted. The essentials:
as §2

For another experiment, the system named is HEK293T. Described as above. The settings on record: MCC and control cell lines, CellTiter-Glo viability, 72 h; at 44.8 µM (top of the series) unless noted. In a few lines: as §2

Molecules are shown by their SMILES. Where “and” joins values, the source holds several entries; their conditions need not be identical. Identical values can stand only once. Results filed as inconclusive are left out. Some structures have more than one record in an assay (separate samples or runs), and their calls can disagree. A number with no mark means an inactive call. Calls of active or inactive are those of the source. The call rests on the fitted dose curve; in most records, active means well fitted inhibition curve with a large enough effect; inconclusive means small, poorly fitted or top-dose-only effect; inactive means flat fitted curve, though single readings scatter.
Further: nearly all actives have a fitted effect of over 60% in size.
On the % scale 0 is the no-effect control and ±100 the full control effect; potency means the concentration at half of the fitted maximal effect.

For `C[C@]12CCC(=O)C=C1CC[C@@H]1[C@@H]2CC[C@@]2(C)[C@H]1CC[C@]2(O)C(=O)CO`, the results for the max response with HaCat [1] and in the experiment on NIH3T3 [2] were -3.7% and -17.4%, respectively. Further, the Potency entry in the experiment with MCC-13, in the experiment on MCC-26, in the experiment with MKL-1 and in the experiment with MKL-2 was “inactive” each time.
`CCCCNc1ccc(C(=O)OCCN(C)C)cc1`: the max response in the experiment with HaCat [1] was -3.56%. Moreover, the result in the experiment with NIH3T3 [2] and in the experiment on NIH3T3 [3] was inactive. Further, the Potency result in the experiment on MCC-13, with MCC-26 and in the experiment on MKL-2 was “inactive” each time.
In the case of `COCCOC(=O)C1=C(C)NC(C)=C(C(=O)OC(C)C)C1c1cccc([N+](=O)[O-])c1` (stereo not drawn), the call in the experiment on HaCat [1] and with HACAT [4] was inactive. In the experiment on NIH3T3 [2], the max response is -6.33%. Further, the Potency entry with MCC-13 and in the experiment on MCC-26 was “inactive” throughout.
For the compound `O=C1CC2(CCCC2)CC(=O)N1CCCCN1CCN(c2ncccn2)CC1`, the outcome in the experiment with HaCat [1] and in the experiment with HACAT [4] was inactive. Further, in the experiment with NIH3T3 [2], the max response is -6.17%. The Potency entry with MCC-13, with MCC-26 and with MKL-2 was “inactive” each time.
As for `c1cnc(N2CCN(Cc3ccc4c(c3)OCO4)CC2)nc1`, the call in the experiment with HaCat [1] and with HACAT [4] was inactive. Further, the max response in the experiment with NIH3T3 [2] was -2.83%. The Potency entry in the experiment on MCC-13, with MCC-26, with MKL-1 and in the experiment on MKL-2 was “inactive” in each case.
Turning to `CCn1ccnc1CC1COc2ccccc2O1` (stereo not drawn), the max response in the experiment with HaCat [1] is 2.89%; with NIH3T3 [2] it was -3.18%. Further, the Potency result in the experiment on MCC-13, in the experiment on MCC-26, in the experiment with MKL-1 and in the experiment on MKL-2 was “inactive” in each case.
Regarding `CCCN1C[C@H](CSC)C[C@@H]2c3cccc4[nH]cc(c34)C[C@H]21`, the max response is 4.81% and -5.73% in the experiment on HaCat [1]; -7.31% with NIH3T3 [2]. Also, the Potency with NIH3T3 [2] was 21.1 µM (active). For the same compound, the Potency result in the experiment with MCC-13, in the experiment on MCC-26, in the experiment with MKL-1 and with MKL-2 was “inactive” in each case.
Take `NC(=O)c1ncn([C@@H]2O[C@H](CO)[C@@H](O)[C@H]2O)c1O`: the call in the experiment on HaCat [1] and with HACAT [4] was inactive. Further, in the experiment with NIH3T3 [2], the max response is -1.25%. The Potency result in the experiment with MCC-13, with MCC-26, in the experiment with MKL-1 and in the experiment with MKL-2 was “inactive” throughout.
For `CC(=O)Oc1cc(C(C)C)c(OCCN(C)C)cc1C`, the max response with HaCat [1] is 3.27%. Further, the call with NIH3T3 [2], in the experiment with HEK293T and in the experiment with NIH3T3 [3] was inactive. The Potency entry in the experiment on MCC-13, in the experiment on MCC-26, in the experiment with MKL-1 and with MKL-2 was “inactive” each time.
For the compound `Cc1ccc(/C(=C\CN2CCCC2)c2ccccn2)cc1`, the max response with HaCat [1] was -3.07%; in the experiment on NIH3T3 [2], 1.95%. Moreover, the Potency entry in the experiment with MCC-13, in the experiment on MCC-26, in the experiment on MKL-1 and in the experiment on MKL-2 was “inactive” each time.
Turning to `COc1cc2c(cc1OC)-c1cc(=Nc3c(C)cc(C)cc3C)n(C)c(=O)n1CC2`, the outcome with HaCat [1] and in the experiment on HACAT [4] was inactive.
As to `CC1=C(C)C(=O)C(CCCCC#CCCCC#CCO)=C(C)C1=O`, the max response in the experiment on HaCat [1] was -15.6%; with NIH3T3 [2], -8.8%. Also, the Potency result with MCC-13 and in the experiment on MCC-26 was “inactive” throughout. Further, in the experiment on MKL-2, the Potency is 26.6 µM (active).
Turning to `OC(CCN1CCCCC1)(c1ccccc1)C1CCCCC1` (stereo not drawn), the compound was called inactive in the experiment with HaCat [1] and in the experiment on HACAT [4]. Besides, in the experiment on NIH3T3 [2], the max response was -0.663%. Also, the Potency entry with MCC-13, with MCC-26, in the experiment with MKL-1 and in the experiment on MKL-2 was “inactive” throughout.
`CCN(CC)CCNC(=O)c1ccc(NC(C)=O)cc1`: the max response was 0.497% in the experiment on HaCat [1] and -3.76% with NIH3T3 [2]. In addition, the Potency entry with MCC-13, in the experiment with MCC-26, in the experiment with MKL-1 and in the experiment on MKL-2 was “inactive” each time.
On to `CN(C)C(=O)Oc1cccc([N+](C)(C)C)c1`, for which the outcome in the experiment on HaCat [1], in the experiment with HACAT [4] and in the experiment with HEK293T was inactive. Moreover, the max response with NIH3T3 [2] is 1.77%. Further, the Potency entry in the experiment on MCC-13, in the experiment with MCC-26, in the experiment on MKL-1 and in the experiment with MKL-2 was “inactive” in each case.
With `CC(C)(Oc1ccc(CCNC(=O)c2ccc(Cl)cc2)cc1)C(=O)O`, the result in the experiment with HaCat [1], with NIH3T3 [2], in the experiment with HACAT [4] and in the experiment with NIH3T3 [3] was inactive. Besides, the Potency entry with MCC-13, with MCC-26, in the experiment on MKL-1 and in the experiment with MKL-2 was “inactive” each time.
Regarding `Cc1scc2c1N(C(=O)CN1CCN(C)CC1)c1ccccc1NC2=O`, the result in the experiment with HaCat [1] and with HACAT [4] was inactive. Further, in the experiment on NIH3T3 [2], the max response is -7.24%. Besides, the Potency result with MCC-13, in the experiment on MCC-26 and in the experiment on MKL-2 was “inactive” each time.
As for `O=c1[nH]c(=O)n([C@H]2C[C@H](O)[C@@H](CO)O2)cc1Br`, the figures for the max response in the experiment with HaCat [1] and in the experiment on NIH3T3 [2] were 2.47% and 1.37%, respectively. The Potency result in the experiment on MCC-13, with MCC-26, in the experiment with MKL-1 and with MKL-2 was “inactive” throughout.
Turning to `CCCNC(C)C(=O)Nc1ccccc1C` (stereo not drawn), the compound was called inactive in the experiment with HaCat [1] and in the experiment with HACAT [4]. In the experiment on NIH3T3 [2], the max response was -0.782%. Moreover, the Potency result in the experiment on MCC-13, with MCC-26, in the experiment on MKL-1 and in the experiment with MKL-2 was “inactive” throughout.
In the case of `Cc1ccc(S(=O)(=O)NC(=O)NN2CCCCCC2)cc1`, the max response in the experiment on HaCat [1] is 3.13%; with NIH3T3 [2] it was 0.771%. Also, the Potency result in the experiment with MCC-13, in the experiment on MCC-26, in the experiment on MKL-1 and in the experiment with MKL-2 was “inactive” in each case.
As for `c1ccc2c(c1)CCCC2C1=NCCN1` (stereo not drawn), the compound was called inactive in the experiment on HaCat [1], in the experiment on NIH3T3 [2], in the experiment on HACAT [4] and in the experiment on NIH3T3 [3]. Moreover, the Potency result with MCC-13, in the experiment on MCC-26, in the experiment with MKL-1 and in the experiment with MKL-2 was “inactive” each time.
`O=C(O)CCCCCCCC(=O)O`: the max response in the experiment on HaCat [1] is 2.4%. Moreover, the compound was called inactive in the experiment on NIH3T3 [2] and in the experiment with NIH3T3 [3]. Moreover, the Potency result with MCC-13, in the experiment on MCC-26 and with MKL-2 was “inactive” each time.
Regarding `NC(=O)c1cn(Cc2c(F)cccc2F)nn1`, the max response in the experiment on HaCat [1] is 0.796%; with NIH3T3 [2], -0.364%. For the same compound, the Potency entry with MCC-13, in the experiment on MCC-26, with MKL-1 and with MKL-2 was “inactive” each time.
As to `CN1CCN(C2=Nc3ccccc3Oc3ccc(Cl)cc32)CC1`, the figures for the max response in the experiment with HaCat [1] and in the experiment with NIH3T3 [2] were -5.97% and -11%, respectively. For the same compound, the Potency result in the experiment on MCC-13, in the experiment with MCC-26 and in the experiment on MKL-1 was “inactive” each time.
On to `CN1C(=O)CC[C@H]1c1cccnc1`, for which the compound was called inactive in the experiment on HaCat [1] and with HACAT [4]. The max response in the experiment with NIH3T3 [2] is -5.17%. In addition, the Potency result with MCC-13, with MCC-26, in the experiment on MKL-1 and in the experiment on MKL-2 was “inactive” throughout.
As for `CCCCCCCC/C=C\CCCCCCCC(=O)NCc1ccc(O)c(OC)c1`, the outcome in the experiment on HaCat [1] and in the experiment with HACAT [4] was inactive. For the same compound, the max response in the experiment with NIH3T3 [2] is -24.7%. Also, the Potency entry in the experiment on MCC-13, in the experiment on MCC-26 and in the experiment on MKL-1 was “inactive” throughout.
